In general, inhibition refers to the drop in the measured response relative to a control, in per cent.

The source made the active and inactive calls.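 Rule for the calls, unless noted: active = inhibition of the reporter signal at or above 50%; inactive = inhibition below 50%.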

The record followed here is PubChem BioAssay.

The nature of experiment [1]: inhibitors of TNFa-induced NFkB p65 translocation, primary screen, imaging, HUVEC, MLSMR starter and 10KST1 sets (AID 438;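 active = inhibition above 20% together with a positive visual image hit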;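 note: compound added about 3h40 before a 20 min TNFalpha stimulation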;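 for inhibition: signal is the nuclear over cytoplasmic p65 intensity ratio per well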). To be noted: HUVEC TNFa-induced p65 nuclear translocation; cell count: measured here: nuclei count (cytotoxicity indicator), at 2.08 µM; inhibition: at 2 µM, stronger effect = higher value, 0% TNFa-plus-vehicle, 100% no-TNFa wells.
Experiment [2] is described as follows: inhibitors of mutant huntingtin aggregation, primary screen, imaging, exon1htt(103Q)mCFP cells, high-content imaging (AID 483;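 active = visual image review flags a hit and inhibition of aggregation exceeds 20%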;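 note: compound exposure lasted 3 days before fixation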;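 for nuclei count: percent of the per-plate median nuclei count of sample wells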). The note with it: exon1htt(103Q)mCFP cell line, aggregate imaging, at 2 µM; inhibition of aggregation: stronger effect = higher value; nuclei count: measured here: cell count, toxicity.
Experiment [3] is described as follows: inhibitors of E-selectin induction by TNFa, primary screen, imaging, HUVEC, immunofluorescence, MLSMR starter and 10KST1 sets (AID 487;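 active = visually confirmed hit in the image check and inhibition above 20%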;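 for inhibition: signal is fraction of cell area covered by stained E-selectin grains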;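 for nuclei count: 100% = median nuclei count of all wells on the same plate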). To be noted: HUVEC TNFalpha-induced E-selectin immunofluorescence imaging, at 2 µM; inhibition: stronger effect = higher value; nuclei count: measured here: cell number, toxicity.
The target in experiment [4] is Voltage-gated potassium channel subunit beta-2 (Rattus norvegicus) (UniProt P62483). In words: KvBeta enzyme negative modulators, primary screen, biochemical, NADPH fluorescence (AID 622;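 active = fluorescence slope higher than the sample average by over 3 SD, cut at about -0.22 in these data, passing the limit was not always enough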;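 note: slope of raw intensity against log time taken from 70 to 1610 s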). To be noted: recombinant KvBeta, 4-cyanobenzaldehyde reduction, at 10 µM, stronger effect = higher value.
Chain of Voltage-gated potassium channel subunit beta-2 (Rattus norvegicus) (P62483 whole entry, looked up): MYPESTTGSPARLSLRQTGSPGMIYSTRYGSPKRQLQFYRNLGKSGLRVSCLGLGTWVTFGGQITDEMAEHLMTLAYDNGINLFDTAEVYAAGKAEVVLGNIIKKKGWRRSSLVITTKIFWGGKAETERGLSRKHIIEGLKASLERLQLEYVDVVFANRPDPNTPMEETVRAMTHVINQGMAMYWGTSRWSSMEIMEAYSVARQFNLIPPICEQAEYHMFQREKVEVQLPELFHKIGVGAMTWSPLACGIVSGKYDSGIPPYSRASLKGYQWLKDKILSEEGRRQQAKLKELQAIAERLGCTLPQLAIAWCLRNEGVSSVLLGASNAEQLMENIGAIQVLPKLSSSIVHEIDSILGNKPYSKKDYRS
The target is the same in experiment [5]. In words: KvBeta positive modulators, primary screen, biochemical, NADPH fluorescence (AID 623;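 active = NADPH fluorescence slope more negative than the mean of all samples by about 3 SD, 99.7% confidence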;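 note: fluorescence intensity change per second fitted from 20 to 320 s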). The note with it: Recombinant KvBeta, NADPH fluorescence decrease slope, 10 min; at 10 µM; stronger effect = lower value.
Experiment [6] has as its target Alpha-2C adrenergic receptor (Homo sapiens) (UniProt P18825). In words: modulators of alpha2C/GIRK thallium flux, primary screen, cell-based, HEK293 alpha2C/GIRK1/2 (AID 624;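 active = fluorescence slope after compound addition differing from the mean of all screened samples at 99.7% confidence, in either direction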;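 note: slope of fluorescence ratio to pre-addition baseline per second over 15 to 24 s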). The note with it: thallium flux BTC fluorescence, at 10 µM, actives lie on both sides.
Experiment [7] can be described thus: inhibitors of Sendai virus-induced IRF3 signaling, primary screen, TLR/RLR signaling modifier project, cell-based, Sendai virus stimulus, luciferase, 10K MLSCN set (AID 602276;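 active = inhibition at or above 50% at 10 µM; inactive = inhibition below 50%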;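 note: firefly luciferase from ISG56 promoter only with Renilla not read in this screen; 0% = Sendai virus plus DMSO and 100% = medium plus DMSO without virus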). The note with it: HEK293 RL24 IRF3 luciferase reporter, at 10 µM, stronger effect = higher value.
Experiment [8] is described as follows: inhibitors of poly I:C-induced TLR3 signaling, primary screen, cell-based, poly I:C stimulus, luciferase, 10K MLSCN set (AID 602277). The note with it: HEK293-TLR3 RL24 IRF3 luciferase reporter, at 10 µM, stronger effect = higher value. (In general: In a reporter assay the amount or activity of a reporter protein is the signal.)

Chain of Alpha-2C adrenergic receptor (Homo sapiens) (P18825 whole entry, looked up): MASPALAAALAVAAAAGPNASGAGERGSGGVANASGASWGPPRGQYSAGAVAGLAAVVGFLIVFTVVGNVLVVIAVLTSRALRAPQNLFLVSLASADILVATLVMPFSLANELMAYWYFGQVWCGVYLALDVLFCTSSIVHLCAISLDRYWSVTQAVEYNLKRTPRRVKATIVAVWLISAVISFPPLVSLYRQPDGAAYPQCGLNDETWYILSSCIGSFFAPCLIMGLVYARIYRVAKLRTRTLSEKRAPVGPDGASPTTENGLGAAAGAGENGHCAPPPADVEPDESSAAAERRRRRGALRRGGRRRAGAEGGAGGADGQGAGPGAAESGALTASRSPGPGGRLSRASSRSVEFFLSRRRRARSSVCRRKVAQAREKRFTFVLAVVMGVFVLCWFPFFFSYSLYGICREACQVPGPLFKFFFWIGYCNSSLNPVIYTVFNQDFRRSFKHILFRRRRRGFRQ

`Cc1cc(NC(=O)CCC(=O)N(CC(=O)NC2CCCC2)Cc2ccc(F)cc2)no1`: the cell count in experiment [1] turned out to be 402. Also, the inhibition in experiment [1] was 0.8% (inactive); in experiment [3], -48.3% (inactive); in experiment [7] it was 14.9% (inactive); in experiment [8] it was 13.1% (inactive). The inhibition of aggregation in experiment [2] is -35.1% (inactive). Further, the nuclei count in experiment [2] came out at 103%; in experiment [3] it was 122%. For the same molecule, the fluorescence slope in experiment [4] is -0.421 (inactive). Also, the NADPH fluorescence slope in experiment [5] was -3.6e-05 (inactive). Besides, the slope in experiment [6] was 0.00498 (inactive).
For `CCOCCCNC(=O)c1ccc2c(c1)N(Cc1ccccc1)C(=O)CS2=O` (centres undefined), in experiment [1], the cell count came to 754. Further, the inhibition was -7.4% (inactive) in experiment [1], -20.2% (inactive) in experiment [3], -4.11% (inactive) in experiment [7] and 21% (inactive) in experiment [8]. Besides, in experiment [2], the inhibition of aggregation is -19% (inactive). In addition, the nuclei count in experiment [2] is 94.2%; in experiment [3] it was 125%. Also, in experiment [4], the fluorescence slope is -0.525 (inactive). The NADPH fluorescence slope in experiment [5] is -1e-05 (inactive). The slope in experiment [6] was 0.00701 (inactive).
As for `COc1ccc(N2CCN(C(=O)Cc3ccc(-n4c(=O)[nH]c5ccccc5c4=O)cc3)CC2)cc1`, in experiment [1], the cell count came to 660. Also, the inhibition in experiment [1] was -5.8% (inactive); in experiment [3] it was -103% (inactive); in experiment [7], 7.13% (inactive); in experiment [8], -1.38% (inactive). For the same molecule, the inhibition of aggregation in experiment [2] was -41.3% (inactive). The nuclei count in experiment [2] is 96.7%; in experiment [3] it was 103%. Also, in experiment [4], the fluorescence slope is -0.483 (inactive). The NADPH fluorescence slope in experiment [5] is 1.9e-05 (inactive). Besides, in experiment [6], the slope was 0.00662 (inactive).
Take `Cn1c2ccccc2c2ncn(CCCN3CCOCC3)c(=O)c21`: in experiment [1], the cell count amounted to 715. Besides, the inhibition in experiment [1] is -0.6% (inactive); in experiment [3] it was 5.6% (inactive); in experiment [7], 5.16% (inactive); in experiment [8], 23.7% (inactive). For the same molecule, the inhibition of aggregation in experiment [2] is -15.1% (inactive). In addition, the nuclei count in experiment [2] was 94%; in experiment [3], 113%. The fluorescence slope in experiment [4] was -0.383 (inactive). For the same molecule, the NADPH fluorescence slope in experiment [5] was 2e-05 (inactive). For the same molecule, in experiment [6], the slope was 0.00539 (inactive).
On to `N#Cc1ccc(CSc2nnc(-c3cccs3)n2-c2ccccc2)cc1`, for which the cell count in experiment [1] stood at 369. The inhibition is -6% (inactive) in experiment [1], -50% (inactive) in experiment [3], -0.725% (inactive) in experiment [7] and 2.95% (inactive) in experiment [8]. Further, in experiment [2], the inhibition of aggregation was -12.4% (inactive). Moreover, the results for the nuclei count in experiment [2] and in experiment [3] were 99.1% and 120%, respectively. The fluorescence slope in experiment [4] is -0.5 (inactive). For the same molecule, in experiment [5], the NADPH fluorescence slope was 9.2e-06 (inactive). In addition, the slope in experiment [6] was 0.00461 (inactive).
For the molecule `Cc1ccc(C2C(C(=O)c3sc(C)nc3C)=C(O)C(=O)N2CCN(C)C)o1` (centres undefined), the cell count in experiment [1] came to 387. The inhibition in experiment [1] is -7.6% (inactive); in experiment [3], -161% (inactive); in experiment [7] it was 7.21% (inactive); in experiment [8] it was 6.57% (inactive). The inhibition of aggregation in experiment [2] was -12.7% (inactive). The nuclei count stood at 107% in experiment [2] and 127% in experiment [3]. In addition, in experiment [4], the fluorescence slope was -0.351 (inactive). Besides, in experiment [5], the NADPH fluorescence slope was -4.5e-05 (inactive). In addition, the slope in experiment [6] is 0.00504 (inactive).
Take `Cc1cccc(OCCCc2c(C)n[nH]c2C)c1`: the cell count in experiment [1] came out at 348. In addition, the inhibition in experiment [1] is 2.2% (inactive); in experiment [3], -10% (inactive); in experiment [7] it was -15.1% (inactive); in experiment [8], -15.9% (inactive). Moreover, the inhibition of aggregation in experiment [2] is 7.5% (inactive). Also, the nuclei count in experiment [2] turned out to be 98.5%; in experiment [3], 118%. For the same molecule, the fluorescence slope in experiment [4] is -0.501 (inactive). Besides, the NADPH fluorescence slope in experiment [5] is 6.9e-05 (inactive). Besides, the slope in experiment [6] is 0.00319 (inactive).
Take `Cc1cc(C(N)=O)c2cc(Br)ccc2n1`: in experiment [1], the cell count turned out to be 367. Also, the inhibition in experiment [1] was 5.5% (inactive); in experiment [3] it was -54% (inactive); in experiment [7] it was 4.62% (inactive); in experiment [8], 32.5% (inactive). In addition, the inhibition of aggregation in experiment [2] was 0.7% (inactive). In addition, the figures for the nuclei count in experiment [2] and in experiment [3] were 94.5% and 120%, respectively. The fluorescence slope in experiment [4] was -0.436 (inactive). Further, in experiment [5], the NADPH fluorescence slope is -5.1e-05 (inactive). In experiment [6], the slope was 0.0072 (inactive).
`COC(=O)c1cnc2c(C(F)(F)F)cccc2c1OC`: the cell count in experiment [1] was determined as 595. Also, the inhibition in experiment [1] is -8.5% (inactive); in experiment [3], -64.2% (inactive); in experiment [7], 9.38% (inactive); in experiment [8] it was 10.1% (inactive). Besides, the inhibition of aggregation in experiment [2] is -5% (inactive). Further, the nuclei count in experiment [2] was 61.8%; in experiment [3] it was 84.8%. Also, in experiment [4], the fluorescence slope is -0.605 (inactive). Further, in experiment [5], the NADPH fluorescence slope is 6.9e-06 (inactive). In addition, in experiment [6], the slope is 0.0043 (inactive).
For the molecule `CCCOC(=O)c1ccc(-c2c(C)noc2-c2ccc(OC)cc2O)o1`, the cell count in experiment [1] stood at 162. Also, the inhibition is -6.3% (inactive) in experiment [1], 0.4% (inactive) in experiment [3], 1.25% (inactive) in experiment [7] and 2.32% (inactive) in experiment [8]. The inhibition of aggregation in experiment [2] was 1.9% (inactive). Further, the nuclei count came out at 106% in experiment [2] and 87% in experiment [3]. Further, the fluorescence slope in experiment [4] is -0.495 (inactive). The NADPH fluorescence slope in experiment [5] was -3.7e-05 (inactive). The slope in experiment [6] is 0.00302 (inactive).
On to `COc1cc(NS(=O)(=O)N2CCCC2)cc(OC)c1OC`, for which, in experiment [1], the cell count came to 712. Besides, the inhibition is 0.7% (inactive) in experiment [1], -115% (inactive) in experiment [3], 7.48% (inactive) in experiment [7] and 16.9% (inactive) in experiment [8]. In addition, the inhibition of aggregation in experiment [2] was 9% (inactive). For the same molecule, the nuclei count in experiment [2] was determined as 95.3%; in experiment [3], 128%. Besides, the fluorescence slope in experiment [4] was -0.498 (inactive). Also, the NADPH fluorescence slope in experiment [5] is -1.9e-05 (inactive). The slope in experiment [6] was 0.00502 (inactive).
Consider `Cn1c(SCC(=O)Nc2cccc3ccccc23)nc(O)cc1=O`, for which, in experiment [1], the cell count was determined as 548. The inhibition in experiment [1] is -0.9% (inactive); in experiment [3], 17.2% (inactive); in experiment [7], 11.6% (inactive); in experiment [8] it was 15.1% (inactive). In addition, in experiment [2], the inhibition of aggregation is -2.1% (inactive). The nuclei count in experiment [2] amounted to 113%; in experiment [3], 120%. Moreover, the fluorescence slope in experiment [4] was -0.42 (inactive). In addition, in experiment [5], the NADPH fluorescence slope was -4.6e-05 (inactive). In experiment [6], the slope is 0.00441 (inactive).
`Cc1cccc(-c2c3c(=O)n(C)c(=O)n(C)c3cn2-c2ccc(O)cc2)c1`: in experiment [1], the cell count turned out to be 363. Also, the inhibition in experiment [1] is -2.8% (inactive); in experiment [3], -49.7% (inactive); in experiment [7], 6.51% (inactive); in experiment [8], 17.1% (inactive). In addition, the inhibition of aggregation in experiment [2] was 30.8% (inactive). For the same molecule, the results for the nuclei count in experiment [2] and in experiment [3] were 90.3% and 98.7%, respectively. In addition, the fluorescence slope in experiment [4] is -0.579 (inactive). Also, the NADPH fluorescence slope in experiment [5] is -2.6e-05 (inactive). In addition, the slope in experiment [6] is 0.00566 (inactive).
Take `CC1CCN(CCn2c(=S)[nH]c3ncccc3c2=O)CC1`: in experiment [1], the cell count was determined as 508. Also, the inhibition in experiment [1] is 7.1% (inactive); in experiment [3], -9.3% (inactive); in experiment [7], 10.2% (inactive); in experiment [8], 26.9% (inactive). In addition, in experiment [2], the inhibition of aggregation was -13.9% (inactive). The nuclei count came out at 115% in experiment [2] and 105% in experiment [3]. Moreover, the fluorescence slope in experiment [4] is -0.411 (inactive). The NADPH fluorescence slope in experiment [5] was -3.5e-05 (inactive). Moreover, the slope in experiment [6] is 0.00346 (inactive).
